Columns and labels:
Format in all cases: functional
[1] = test system: Plasmodium falciparum; assay: GSK_TCMDC: Inhibition of Plasmodium falciparum 3D7 in whole red blood cells, using parasite LDH activity as an index of growth. Test compounds present at 2uM
[2] = test system: Plasmodium falciparum; assay: GSK_TCMDC: Inhibition of Plasmodium falciparum Dd2 in whole red blood cells, using parasite LDH activity as an index of growth. Test compounds present at 2uM
[3] = test system: HepG2; assay: GSK_TCMDC: Percent inhibition of human HepG2 cell line. Test compounds present at 10uM.

SMILES | Inhibition [1] | Inhibition [2] | Inhibition [3]
C=CCOC(=O)N1CCC(CNCc2cccc(-c3cccc(-c4nc5cc(F)ccc5[nH]4)c3)c2)C1.O=C(O)C(F)(F)F (stereo unspecified) | 100% | 49% | 20%
CN1CCC(C(=O)Nc2cccc(-c3ccc(-c4nc5ccccc5[nH]4)cc3)c2)CC1 | 82% | 15% | 7%
Cl.NC1CCN(Cc2cccc(-c3ccc(-c4nc5cc(C(F)(F)F)ccc5[nH]4)cc3)c2)C1 (stereo unspecified) | 99% | 97% | 21%
O=C(N/C=N/c1cc([N+](=O)[O-])c(-c2ccncc2)n1-c1ccccc1)c1cccc(O)c1 | 100% | 56% | 2%
O=[N+]([O-])c1cccc(/C=N/Nc2ccnc3cc(F)ccc23)c1 | 100% | 100% | 4%
COc1ccc2ncc(F)c(CCN3CC[C@@H](CNCc4cc5c(cn4)OCS5)C3)c2n1.Cl | 98% | 29% | 3%
COc1cc(Cc2cnc(N)nc2N)c2ccsc2c1OC.Cl | 92% | 4% | 5%
O=C(NC1CCN(Cc2ccccc2)CC1)c1cccc(Nc2nc(-c3ccccc3)cs2)c1 | 84% | 3% | 70%
Cc1cccc2nc(-c3ccc(-c4cccc(NC(=O)NCc5cccc(F)c5)c4)cc3)[nH]c12 | 94% | 5% | 27%
CC[C@H]1CN2CCc3c([nH]c4ccccc34)[C@@H]2C[C@@H]1CC1c2cc(OC)c(OC)cc2CCN1C.Cl (stereo partly specified) | 85% | 45% | 31%
CCn1c(C)cc(C=C2SC(=Nc3ccccc3)NC2=O)c1C | 90% | 87% | 27%
CC(C)N1CCCN(C(=O)C2CCN(c3ccc(C(=O)N4CCCC4)cn3)CC2)CC1.Cl | 86% | 12% | 41%
CCC(CO)NCC(O)Cn1c2ccc(Cl)cc2c2cc(Cl)ccc21 (stereo unspecified) | 96% | 88% | 11%
NC(=O)c1cccc(C(=O)Nc2cccc(-c3ccc(-c4nc5cc(C(F)(F)F)ccc5[nH]4)cc3)c2)c1 | 100% | 78% | 83%
O=C(NCc1cccc(F)c1)Nc1ccc(-c2ccc(-c3nc4cc(C(F)(F)F)ccc4[nH]3)cc2)cc1 | 100% | 24% | 46%
COCCN(C(=O)Cc1cccs1)C(C(=O)NCc1ccc(OC)cc1)c1ccc(C(C)C)cc1 (stereo unspecified) | 96% | 59% | 0%
CCN1CCCC1CN(Cc1ccc(-c2ccc(C(F)(F)F)cc2)cc1)C(=O)Cn1c(CCc2cccc(F)c2F)nc(=O)c2ccccc21.O=C(O)C(O)C(O)C(=O)O (stereo unspecified) | 94% | 51% | 40%
O=C(CCCCCNC(=O)c1ccc(O)c(-c2ccc(Cl)c(Cl)c2)c1)NCCN1CCCCC1 | 93% | 1% | 0%
O=C(Nc1ccc(-c2ccc(-c3nc4cc(C(F)(F)F)ccc4[nH]3)cc2)cc1)Nc1ccc(F)c(F)c1F | 99% | 100% | 39%
CCCC(C)Nc1nc(C)cc(N[C@@H](CC(C)C)C(=O)NCc2cccc(F)c2)n1.O=C(O)C(F)(F)F (stereo partly specified) | 96% | 63% | 1%
CC(C)(C)c1ccc(S(=O)(=O)Nc2cc(Cl)ccc2Cn2ccc(N3CCNCC3)nc2=O)cc1.O=C(O)C(F)(F)F | 95% | 74% | 0%
CCc1cc(C(=O)c2cccc(C)c2)c(NC(=O)CN2CCN(C(=O)c3ccco3)CC2)s1 | 91% | 85% | 0%
COc1cc(CNCCCCCCNCc2cc(OC)c3ccccc3c2OC)c(OC)c2ccccc12.CS(=O)(=O)O | 100% | 40% | 99%
O=C(O)C(F)(F)F.O=S(=O)(NCCN1CCCC1)c1cccc(-c2ccc(CNCc3ccsc3)cc2)c1 | 100% | 31% | 33%
COc1ccc2c(OC)c(CNCCCCCCNCc3ccc4cc(OC)ccc4c3OC)ccc2c1.CS(=O)(=O)O | 98% | 49% | 100%
CN(C)Cc1ccc2cc(NC(=O)c3ccc(-c4ccc(Cl)cc4)cc3)ccc2c1 | 92% | 22% | 21%
CCN(CC)CCN(Cc1ccc(-c2ccc(C(F)(F)F)cc2)nc1)C(=O)Cn1c(SCc2ccc(F)cc2)nc(=O)c2sccc21.O=C(O)C(O)C(O)C(=O)O | 96% | 66% | 43%
